Reference: PubChem BioAssay (NCATS)
Results filed as inconclusive are left out. Some compounds were tested as several samples or in several runs, with calls that do not always agree. Calls of active or inactive are those of the source. Unless noted, calls follow the shape of the dose curve; as a rule, active = well fitted curve in the direction sought with a large enough effect; inconclusive = small, poorly fitted or top-dose-only effect, or another doubt; inactive = no such curve, though single readings can be large; an effect the other way counts as inactive or inconclusive.

Tests used:
[1] = target: Beta-2 adrenergic receptor (Homo sapiens) (UniProt P07550); test: qHTS validation assay of beta-arrestin-biased ligands of beta2-adrenergic receptor (AID 485366); also: 0% is about no effect
Summary of the method: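 Values derive from curve-fitted %Activity of a luminescent beta-arrestin recruitment reporter; compounds tested up to 46 microM on Tango cells for 18 hr at 37 degrees C, 5% CO2.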

[2] = Quantitative high throughput screen for delayed death inhibitors of the malarial parasite plastid, 96 hour incubation (AID 488745); also: nearly all actives have a fitted effect of over 70% in size; also: potency is read from the fitted curve at half-maximal effect
Summary of the method: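 P. falciparum carrying an integrated firefly luciferase reporter, grown in erythrocytes (2% hematocrit, 0.1% parasitemia final) in RPMI 1640/0.5% Albumax, was exposed to compound for 96 h (two generations) at 37 C, 5% CO2. Luminescence decrease indicated growth inhibition.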

[3] = Quantitative high throughput screen for delayed death inhibitors of the malarial parasite plastid, 48 hour incubation (AID 488752); also: % is scaled to controls: 0 for no effect and ±100 for the full control effect; nearly all actives have a fitted effect of over 65% in size
Summary of the method: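 Erythrocytes infected with P. falciparum carrying an integrated firefly luciferase reporter (2% hematocrit, 0.1% parasitemia final) were exposed to compounds in RPMI 1640/0.5% Albumax for 48 h at 37 C, 5% CO2. Growth inhibition was scored as reduced luminescence.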

[4] = target: Thioredoxin reductase 1, cytoplasmic (Rattus norvegicus) (UniProt O89049); test: qHTS Assay for Substrates of Mammalian Selenoprotein Thioredoxin Reductase 1 (TrxR1) (AID 488772);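 also: NADPH fluorescence in the first read after selenite addition and not the 8 min delta; series mostly up to about 57 µM; 0% is about no effect; a drop in NADPH fluorescence below the no-compound background marks a TrxR1 substrate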
Summary of the method: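 Quantitative HTS in Tris-HCl buffer at pH 7.5 with EDTA and Tween-20, using rat TrxR1, 400 uM NADPH and 400 uM selenite (final). A fall in initial NADPH fluorescence relative to background marked substrate behaviour.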

[5] = target: Thioredoxin reductase 1, cytoplasmic (Rattus norvegicus) (UniProt O89049); test: qHTS Assay for Inhibitors of Mammalian Selenoprotein Thioredoxin Reductase 1 (TrxR1) (AID 488773); conditions: Potency: inhibition; also: nearly all actives have a fitted effect of over 40% in size; also: potency is read from the fitted curve at half-maximal effect
Summary of the method: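 Steps: enzyme (90 nM) plus NADPH (400 uM final), 5 min at ~22 deg C; compound added, 15 min; selenite (400 uM final) added; fluorescence followed for 8 min. Concentration-response curves derived from the normalized delta values.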

[6] = target: Flap endonuclease 1 (Homo sapiens) (UniProt P39748); test: qHTS Validation Assay for the Inhibitors of Human Flap endonuclease 1 (FEN1) (AID 488816); also: potency is read from the fitted curve at half-maximal effect
Summary of the method: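 FEN1, dispensed as a 10 nM reagent, was preincubated with pin-transferred compounds for 15 min at room temperature before substrate was added (50 nM final). Plates were read at 0 and 15 min, and a four-parameter Hill equation was fitted to the concentration-response data.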

[7] = target: M-phase phosphoprotein 8 (Homo sapiens) (UniProt Q99549); test: qHTS Validation Assay for Inhibitors for MPP8 Chromodomain Interactions with Methylated Histone Tails (AID 488949); also: nearly all actives have a fitted effect of over 55% in size; also: potency is read from the fitted curve at half-maximal effect
Summary of the method: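 AlphaScreen proximity signal from streptavidin donor and Ni-chelate acceptor beads (10 ug/mL each) reported binding of MPP8 to trimethyl-K9 H3(1-18) peptide, both at 50 nM. The complex formed 30 min before a 30 min compound exposure at room temperature, in PBS pH 7.4.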

[8] = target: Chromobox protein homolog 1 (Homo sapiens) (UniProt P83916); test: qHTS Validation Assay for Inhibitors of HP1-beta Chromodomain Interactions with Methylated Histone Tails (AID 488953); also: nearly all actives have a fitted effect of over 50% in size; also: potency is read from the fitted curve at half-maximal effect
Summary of the method: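 HP1-beta (50 nM) was preincubated 30 min at room temperature with biotinylated H3(1-18)K9me3 peptide (50 nM) in PBS pH 7.4, 0.01% Tween-20, then with compounds 30 min. AlphaScreen signal was read after streptavidin donor/nickel chelate acceptor beads (10 ug/mL final).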

[9] = target: Methanococcus maripaludis chaperonin (MmCpn) (UniProt Q6LX38); test: High-Throughput Screening for Modulators of Cytosolic Chaperonin Activity: MmCpn Primary Screen (AID 488978);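 also: 50 nM MmCpn enzyme hydrolysing 30 µM ATP at 37 °C; 0% is about no effect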
Summary of the method: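 ATPase activity of 50 nM MmCpn was assayed with 30 uM ATP, 10 minutes at 37C, after a 5 min compound preincubation at room temperature. ADP production was read as HTRF emission at 590 and 665 nm.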

[10] = target: Transient receptor potential cation channel subfamily V member 1 (Homo sapiens) (UniProt Q8NER1); test: HTS Assay for Compounds that Act as Enhancers of the Vanilloid Receptor 1 (AID 488979); also: 0% is about no effect
Summary of the method: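 TRPV1-expressing cells loaded with Fluo-8 calcium dye; compounds added and calcium influx read kinetically for 3 min (agonist phase), then capsaicin at EC20 added and read 2 min more for enhancement. Fluorescence ex 480/em 520 nm.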

[11] = target: Thyrotropin receptor (Homo sapiens) (UniProt P16473); test: qHTS Assay for Antagonists of the Thyroid Stimulating Hormone Receptor (AID 488980); also: series mostly up to about 58 µM; 0% is about no effect
Summary of the method: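 Inhibition of cAMP raised by EC80 TSH (4 nM final) was read by HTRF, with lysate cAMP competing against cAMP-d2 for cryptate antibody after 30 min at room temperature. The cells were transfected HEK293 held in phosphodiesterase inhibitor RO 20-1724 at 70 uM.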

[12] = target: D(1A) dopamine receptor (Homo sapiens) (UniProt P21728); test: HTS Assay for Allosteric Agonists of the Human D1 Dopamine Receptor: Primary Screen for Agonists (AID 488981); also: potency is read from the fitted curve at half-maximal effect; as to activation: 0% is about no effect
Summary of the method: (§1)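 Tetracycline-induced HEK293 T-REx cells force-coupled to calcium signalling were incubated overnight at 30 C and dye-loaded at room temperature. Calcium flux over 180 s after compound addition flagged agonists; a further 180 s read after EC20 dopamine flagged potentiators.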

[13] = target: D(1A) dopamine receptor (Homo sapiens) (UniProt P21728); test: HTS Assay for Allosteric Agonists of the Human D1 Dopamine Receptor: Primary Screen for Potentiators (AID 488982); also: potency is read from the fitted curve at half-maximal effect
Summary of the method: as §1

[14] = target: D(1A) dopamine receptor (Homo sapiens) (UniProt P21728); test: HTS Assay for Allosteric Agonists of the Human D1 Dopamine Receptor: Primary Screen for Antagonists (AID 488983);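 also: calcium flux response to an EC80 dopamine challenge measured with no-wash dye; % is scaled to controls: 0 for no effect and ±100 for the full control effect; nearly all actives have a fitted effect of over 65% in size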
Summary of the method: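 Tetracycline-induced HEK293 T-REx cells expressing force-coupled D1 were plated overnight at 30 C, dye-loaded for calcium, and read kinetically. Compounds were pinned in, then an EC80 dopamine challenge followed after 180 s to reveal antagonism.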

[15] = Validation screen for small molecules that induce genotoxicity in human embryonic kidney (HEK293T) cells expressing luciferase-tagged ELG1 (AID 493106); also: 0% is about no effect
Summary of the method: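 HEK293T cells expressing luciferase-tagged ELG1 were exposed to compound or DMSO vehicle for 16 hr at 37 °C, 5% CO2. Genotoxic stress raises ELG1 levels, so increased luciferase signal after ONE-Glo addition and 30 min at room temperature marks hits.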

[16] = target: Thyrotropin-releasing hormone receptor (Homo sapiens) (UniProt P34981); test: qHTS for Small Molecule Agonists and Allosteric Enhancers of Human TRH Receptor: Validation Screen for Agonists (AID 493127;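 active = calcium activation more than 3 SD above the typical response in the agonist read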;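 also: intracellular calcium rise by fluo-8 fluorescence before TRH EC20 addition; 0% is about no effect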); conditions: TRH receptor agonist cell assay; at 2 µM; stronger effect = higher value
Summary of the method: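 TRHR-expressing cells were plated overnight in serum-containing medium, then loaded with fluo-8 calcium dye at room temperature for 30 min–1.5 h. After a 10 s baseline, compound was pin-transferred and calcium fluorescence (ex 480/em 530) read kinetically for agonist response.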

[17] = Nrf2 qHTS screen for inhibitors: Validation (AID 493153; active = well fitted inhibition curve with a large enough effect in the main read-out, with a control signal flat, not every such curve was filed as active); conditions: Potency: luciferase luminescence; viability change: measured here: cytotoxicity max response
Summary of the method: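 A549 cells carrying an ARE-driven firefly luciferase reporter, in 5% FBS OPTI-MEM, were treated with compounds in concentration-response for 18-24 h at 37°C. Viability was read by CellTiter-Fluor fluorescence, then Nrf2 activity by luciferase luminescence.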

[18] = qHTS for Inhibitors of Cell Surface uPA Generation: Validation Assay (AID 493164);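 also: RAW 264.7 macrophage cells exposed to compound for 18 h; 0% is about no effect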
Summary of the method: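 RAW 264.7, 4000 cells/well, o/n plating; cpd 7-pt 1:5 dilution 2.45 nM–38.3 uM final; 18 h, 37 C/5% CO2; ATP-Lite, 5 s luminescence exposure.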

[19] = target: ATP-dependent 6-phosphofructokinase (Trypanosoma brucei brucei) (UniProt O15648); test: qHTS Validation Assay to Find Inhibitors of T. brucei phosphofructokinase (AID 485368); also: potency is read from the fitted curve at half-maximal effect
Summary of the method: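 Enzyme reaction in triethanolamine buffer pH 8.0 with 5 mM MgCl2, 0.01% Tween20 and 0.1% BSA; PFK 1.25 nM, F6P 0.5 mM, ATP 0.1 mM, 45 min RT. ADP quantified by ADP-Glo.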

[20] = target: ATP-dependent 6-phosphofructokinase (Trypanosoma brucei brucei) (UniProt O15648); test: qHTS Assay to Find Inhibitors of T. brucei phosphofructokinase: hit validation (AID 492961);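 also: luminescence reports ADP formed as PFK phosphorylates fructose-6-phosphate with ATP; series mostly up to about 51 µM; % is scaled to controls: 0 for no effect and ±100 for the full control effect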
Summary of the method: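 Reaction: 0.1 M triethanolamine pH 8.0, 5 mM MgCl2, F6P 0.5 mM, ATP 0.1 mM, PFK 1.25 nM, 45 min RT. Read-out: ADP-Glo luminescence. Analysis: concentration-response fits, classed by r2 and efficacy.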

Thioredoxin reductase 1, cytoplasmic (Rattus norvegicus), sequence (O89049 whole entry, looked up): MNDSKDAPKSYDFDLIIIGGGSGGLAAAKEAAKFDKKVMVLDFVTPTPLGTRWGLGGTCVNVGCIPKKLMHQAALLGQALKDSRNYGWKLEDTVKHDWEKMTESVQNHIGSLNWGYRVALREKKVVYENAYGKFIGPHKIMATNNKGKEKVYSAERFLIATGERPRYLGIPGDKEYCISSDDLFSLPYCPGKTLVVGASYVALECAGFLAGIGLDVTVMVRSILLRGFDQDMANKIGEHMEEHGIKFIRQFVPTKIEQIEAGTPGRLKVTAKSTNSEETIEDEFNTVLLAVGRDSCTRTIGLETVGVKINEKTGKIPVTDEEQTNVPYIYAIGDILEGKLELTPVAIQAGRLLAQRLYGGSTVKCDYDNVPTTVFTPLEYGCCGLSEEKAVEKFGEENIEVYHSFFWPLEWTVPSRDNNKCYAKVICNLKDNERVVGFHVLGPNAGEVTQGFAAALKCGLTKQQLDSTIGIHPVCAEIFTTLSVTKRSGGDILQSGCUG
Beta-2 adrenergic receptor (Homo sapiens), sequence (P07550 whole entry, looked up): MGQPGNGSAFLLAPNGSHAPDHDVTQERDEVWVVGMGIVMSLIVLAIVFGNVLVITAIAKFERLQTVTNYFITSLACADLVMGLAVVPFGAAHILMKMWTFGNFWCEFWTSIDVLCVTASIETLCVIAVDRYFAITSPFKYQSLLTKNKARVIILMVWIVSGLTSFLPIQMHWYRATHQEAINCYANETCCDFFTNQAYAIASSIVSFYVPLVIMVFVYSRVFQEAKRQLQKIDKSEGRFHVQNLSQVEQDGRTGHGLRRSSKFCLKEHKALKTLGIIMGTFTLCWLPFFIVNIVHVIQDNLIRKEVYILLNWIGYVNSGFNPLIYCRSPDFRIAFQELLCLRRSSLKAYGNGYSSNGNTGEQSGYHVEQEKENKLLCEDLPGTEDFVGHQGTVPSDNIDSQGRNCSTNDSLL
M-phase phosphoprotein 8 (Homo sapiens), sequence (Q99549 whole entry, looked up): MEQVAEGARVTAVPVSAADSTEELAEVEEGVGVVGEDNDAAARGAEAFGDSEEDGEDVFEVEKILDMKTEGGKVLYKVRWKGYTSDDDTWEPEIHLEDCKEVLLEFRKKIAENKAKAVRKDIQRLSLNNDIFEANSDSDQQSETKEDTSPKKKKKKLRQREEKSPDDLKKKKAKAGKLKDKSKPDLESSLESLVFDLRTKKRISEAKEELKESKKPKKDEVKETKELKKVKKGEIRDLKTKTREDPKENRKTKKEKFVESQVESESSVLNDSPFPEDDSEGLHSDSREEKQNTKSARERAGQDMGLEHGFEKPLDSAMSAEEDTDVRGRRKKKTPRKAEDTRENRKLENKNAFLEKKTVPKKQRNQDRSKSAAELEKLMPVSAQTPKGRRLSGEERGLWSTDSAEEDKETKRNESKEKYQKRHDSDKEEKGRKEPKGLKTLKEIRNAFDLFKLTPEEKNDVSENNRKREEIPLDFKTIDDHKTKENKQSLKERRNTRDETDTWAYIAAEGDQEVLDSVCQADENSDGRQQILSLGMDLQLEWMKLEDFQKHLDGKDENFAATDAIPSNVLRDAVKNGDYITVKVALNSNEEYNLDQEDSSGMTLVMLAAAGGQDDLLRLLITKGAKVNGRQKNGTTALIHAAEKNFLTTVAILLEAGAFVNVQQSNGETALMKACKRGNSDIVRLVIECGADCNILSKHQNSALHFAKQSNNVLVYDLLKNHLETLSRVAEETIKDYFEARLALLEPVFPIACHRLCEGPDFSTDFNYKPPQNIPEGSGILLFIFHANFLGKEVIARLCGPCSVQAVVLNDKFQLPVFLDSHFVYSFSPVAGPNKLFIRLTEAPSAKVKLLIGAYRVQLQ
Flap endonuclease 1 (Homo sapiens), sequence (P39748 whole entry, looked up): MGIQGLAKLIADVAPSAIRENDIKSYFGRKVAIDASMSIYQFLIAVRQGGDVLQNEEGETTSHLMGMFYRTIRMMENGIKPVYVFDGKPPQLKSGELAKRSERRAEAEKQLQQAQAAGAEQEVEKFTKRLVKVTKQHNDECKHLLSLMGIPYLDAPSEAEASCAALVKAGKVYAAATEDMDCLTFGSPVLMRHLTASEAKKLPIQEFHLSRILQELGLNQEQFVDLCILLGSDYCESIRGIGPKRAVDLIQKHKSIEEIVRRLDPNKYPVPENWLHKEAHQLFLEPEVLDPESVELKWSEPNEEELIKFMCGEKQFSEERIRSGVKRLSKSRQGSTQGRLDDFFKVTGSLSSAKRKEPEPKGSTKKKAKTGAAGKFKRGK
Chromobox protein homolog 1 (Homo sapiens), sequence (P83916 whole entry, looked up): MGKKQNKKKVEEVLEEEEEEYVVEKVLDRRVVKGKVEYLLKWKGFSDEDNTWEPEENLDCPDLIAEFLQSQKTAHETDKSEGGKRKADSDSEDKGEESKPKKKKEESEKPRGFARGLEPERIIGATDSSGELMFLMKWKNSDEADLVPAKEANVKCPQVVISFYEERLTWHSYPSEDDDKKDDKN
ATP-dependent 6-phosphofructokinase (Trypanosoma brucei brucei), sequence (O15648 whole entry, looked up): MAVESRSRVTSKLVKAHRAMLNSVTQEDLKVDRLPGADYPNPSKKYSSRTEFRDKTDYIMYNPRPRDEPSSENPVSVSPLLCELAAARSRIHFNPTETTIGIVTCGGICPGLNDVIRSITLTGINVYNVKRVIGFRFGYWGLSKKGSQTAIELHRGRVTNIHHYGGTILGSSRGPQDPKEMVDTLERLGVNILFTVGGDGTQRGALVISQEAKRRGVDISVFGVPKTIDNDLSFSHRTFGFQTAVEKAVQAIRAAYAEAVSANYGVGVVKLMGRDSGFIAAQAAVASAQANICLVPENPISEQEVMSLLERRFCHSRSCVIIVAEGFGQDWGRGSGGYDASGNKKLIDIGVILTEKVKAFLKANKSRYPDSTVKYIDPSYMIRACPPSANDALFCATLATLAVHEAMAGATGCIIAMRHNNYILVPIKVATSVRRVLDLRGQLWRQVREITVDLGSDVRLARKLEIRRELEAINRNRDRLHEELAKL
D(1A) dopamine receptor (Homo sapiens), sequence (P21728 whole entry, looked up): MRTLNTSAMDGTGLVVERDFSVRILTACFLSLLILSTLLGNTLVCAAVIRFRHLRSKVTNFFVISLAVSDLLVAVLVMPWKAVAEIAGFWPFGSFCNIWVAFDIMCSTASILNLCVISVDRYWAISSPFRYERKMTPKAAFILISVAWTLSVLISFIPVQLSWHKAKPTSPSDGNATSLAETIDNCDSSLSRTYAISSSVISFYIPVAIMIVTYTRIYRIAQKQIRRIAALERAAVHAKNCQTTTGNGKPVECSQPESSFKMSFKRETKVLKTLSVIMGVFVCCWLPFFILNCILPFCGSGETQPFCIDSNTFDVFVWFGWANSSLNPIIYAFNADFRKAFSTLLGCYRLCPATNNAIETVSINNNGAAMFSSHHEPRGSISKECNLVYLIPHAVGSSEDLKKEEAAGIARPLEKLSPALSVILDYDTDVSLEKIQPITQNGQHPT
Transient receptor potential cation channel subfamily V member 1 (Homo sapiens), sequence (Q8NER1 whole entry, looked up): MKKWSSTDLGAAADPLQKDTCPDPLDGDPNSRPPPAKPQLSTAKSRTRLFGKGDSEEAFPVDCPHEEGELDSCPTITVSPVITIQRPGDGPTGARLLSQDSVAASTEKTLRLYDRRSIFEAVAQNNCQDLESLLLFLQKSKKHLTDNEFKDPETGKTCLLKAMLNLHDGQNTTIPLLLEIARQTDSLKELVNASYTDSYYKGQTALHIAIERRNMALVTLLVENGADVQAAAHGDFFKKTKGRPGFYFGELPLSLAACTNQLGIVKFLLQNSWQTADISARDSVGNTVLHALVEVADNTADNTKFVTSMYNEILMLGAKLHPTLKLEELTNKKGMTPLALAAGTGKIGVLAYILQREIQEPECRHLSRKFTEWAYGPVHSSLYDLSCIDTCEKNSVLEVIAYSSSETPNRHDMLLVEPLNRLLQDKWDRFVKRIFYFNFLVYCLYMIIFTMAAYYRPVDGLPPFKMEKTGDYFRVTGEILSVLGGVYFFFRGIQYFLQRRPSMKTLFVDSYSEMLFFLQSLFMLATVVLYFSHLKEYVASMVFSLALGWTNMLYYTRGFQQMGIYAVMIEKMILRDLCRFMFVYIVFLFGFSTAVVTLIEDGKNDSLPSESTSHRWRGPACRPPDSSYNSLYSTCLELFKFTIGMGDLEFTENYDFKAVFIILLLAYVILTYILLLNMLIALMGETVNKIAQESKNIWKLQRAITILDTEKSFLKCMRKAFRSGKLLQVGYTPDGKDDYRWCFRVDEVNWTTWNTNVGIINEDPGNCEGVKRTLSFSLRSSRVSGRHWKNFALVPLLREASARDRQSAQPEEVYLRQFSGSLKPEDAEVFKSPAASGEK
Thyrotropin-releasing hormone receptor (Homo sapiens), sequence (P34981 whole entry, looked up): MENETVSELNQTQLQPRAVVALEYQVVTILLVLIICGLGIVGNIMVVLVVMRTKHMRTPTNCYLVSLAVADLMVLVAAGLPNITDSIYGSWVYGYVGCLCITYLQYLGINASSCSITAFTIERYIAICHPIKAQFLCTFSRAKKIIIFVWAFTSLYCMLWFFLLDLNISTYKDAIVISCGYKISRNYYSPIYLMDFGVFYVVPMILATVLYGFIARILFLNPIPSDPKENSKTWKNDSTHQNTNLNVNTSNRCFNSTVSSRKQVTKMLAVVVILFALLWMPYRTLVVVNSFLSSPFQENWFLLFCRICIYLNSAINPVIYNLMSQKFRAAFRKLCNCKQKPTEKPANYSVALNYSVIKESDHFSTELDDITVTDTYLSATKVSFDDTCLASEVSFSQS

NCC1(CC(=O)O)CCCCC1
inactive: outcome [1] | Potency [2] | Potency [3] | outcome [4] | Potency [5] | Potency [6] | Potency [7] | Potency [8] | outcome [9] | outcome [10] | outcome [11] | Potency [12] | Potency [13] | Potency [14] | Potency [15] | activation [16] 1.12% | Potency [17] | outcome [18]
10.1%: viability change [17]

Cc1cccc(C)c1NC(=O)CN1CCCC1=O
-4.1%: viability change [17]
inactive: outcome [1] | Potency [19] | outcome [4] | Potency [5] | Potency [6] | Potency [7] | Potency [8] | outcome [9] | Potency [12] | Potency [13] | Potency [14] | Potency [15] | Potency [17] | outcome [18]

Cc1ccc(S(=O)(=O)N[C@@H](CCCCN)C(=O)CCl)cc1
inactive: outcome [1] | Potency [3] | outcome [4] | Potency [7] | Potency [8] | outcome [9] | outcome [10] | outcome [11] | Potency [12] | Potency [13] | Potency [14] | Potency [15] | activation [16] -0.625% | Potency [17]
-2.81%: viability change [17]

N#CC(C#N)=Cc1ccc(O)c(O)c1
inactive: outcome [1] | Potency [3] | outcome [4] | outcome [9] | outcome [10] | outcome [11] | Potency [12] | Potency [14] | Potency [15] | activation [16] 1.19% | Potency [17] | outcome [18]
active: Potency [5] 16.8 µM | Potency [6] 18.9 µM
-7.57%: viability change [17]

Cc1cc2c(C(C)C)c(O)c(O)c(C=O)c2c(O)c1-c1c(C)cc2c(C(C)C)c(O)c(O)c(C=O)c2c1O
active: Potency [5] 15 µM | Potency [6] 11.9 µM | Potency [7] 15 µM | Potency [8] 10 µM | Potency [12] 22.4 µM

CCn1cc(C(=O)O)c(=O)c2ccc(C)nc21
inactive: Potency [2] | Potency [3] | Potency [7] | outcome [10] | outcome [11] | activation [16] 1.06%

O=[N+]([O-])c1cc([As](=O)(O)O)ccc1O
inactive: outcome [20]

O=c1c(O)c(-c2ccc(O)c(O)c2)oc2cc(O)cc(O)c12
active: Potency [19] 6.75 µM | Potency [2] 10.4 µM | Potency [6] 2.38 µM | Potency [13] 4.11 µM
39.8 µM (active) and inactive: Potency [7]
